Assay results published in PubChem BioAssay (NCATS).
Values without a mark were called inactive. Calls come from the whole dose curve; as a rule, active = well fitted curve in the direction sought with a large enough effect; inconclusive = small, poorly fitted or top-dose-only effect, or another doubt; inactive = no such curve, though single readings can be large or run the other way. Inconclusive results are not listed.

target: Protein phosphatase 1D (Homo sapiens) (UniProt O15297); assay: Rhodamine-PBP qHTS Assay for Modulators of WT P53-Induced Phosphatase 1 (WIP1) (AID 1347425); details: recombinant WIP1, Rhodamine-PBP phosphate fluorescence, real-time; series mostly up to 57.5 µM; activity change, negative = inhibition: at the top concentration; note: % of control where 0% means no effect
Outline: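 The read-out is the change in Rhodamine-PBP fluorescence (f1 - f0, ex 525/em 598 nm) as Pi is released, read each minute for 11 min. Final reaction: 5 nM WIP1, 10 uM phosphopeptide VEPPL-pS-QETFS, 10 uM Rh-PBP, 50 mM Tris-HCl pH 7.5, 30 mM MgCl2. Compound was preincubated with enzyme for 1 hour at room temperature.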

Sequence of Protein phosphatase 1D (Homo sapiens) (O15297 whole entry, looked up): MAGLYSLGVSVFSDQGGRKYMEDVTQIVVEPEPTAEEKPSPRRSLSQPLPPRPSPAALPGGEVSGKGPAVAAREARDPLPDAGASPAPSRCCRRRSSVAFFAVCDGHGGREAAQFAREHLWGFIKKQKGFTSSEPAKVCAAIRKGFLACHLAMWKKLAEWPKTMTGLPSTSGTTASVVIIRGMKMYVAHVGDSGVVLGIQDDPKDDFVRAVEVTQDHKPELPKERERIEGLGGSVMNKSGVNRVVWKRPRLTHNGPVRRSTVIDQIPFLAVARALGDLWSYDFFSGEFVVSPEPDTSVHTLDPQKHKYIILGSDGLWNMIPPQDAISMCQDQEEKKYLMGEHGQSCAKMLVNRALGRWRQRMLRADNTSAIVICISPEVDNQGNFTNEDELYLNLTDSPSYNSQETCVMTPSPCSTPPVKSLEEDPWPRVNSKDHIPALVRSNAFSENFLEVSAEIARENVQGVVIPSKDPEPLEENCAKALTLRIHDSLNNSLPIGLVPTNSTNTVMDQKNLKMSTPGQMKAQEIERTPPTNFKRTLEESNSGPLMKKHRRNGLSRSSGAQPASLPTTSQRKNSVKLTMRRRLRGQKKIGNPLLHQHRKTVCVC

Compound	activity change, negative = inhibition [%]
CNCCC(Oc1ccc(C(F)(F)F)cc1)c1ccccc1 (stereo not given)	15.8
Nc1cc(=O)[nH]c(N)n1	11.4
CN1CCN(C2Cc3ccccc3Sc3ccc(Cl)cc32)CC1 (stereo not given)	19.6
CC(=O)CCC(=O)O	5.92
CCN(CC)C(C)CN1c2ccccc2Sc2ccccc21 (stereo not given)	-3.84
CN(C)CCOC(C)(c1ccccc1)c1ccccn1 (stereo not given)	3.41
CSc1ccc2c(c1)C(N1CCN(C)CC1)Cc1ccccc1S2 (stereo not given)	36.6
CN(C)CC[C@@H](c1ccc(Cl)cc1)c1ccccn1	1.26
CC(C)C(=O)c1c(C(C)C)nn2ccccc12	26.8
CN(C)CCC=C1c2ccccc2CCc2ccccc21	14.4
CN(C)CCCN1c2ccccc2Sc2ccc(Cl)cc21	4.56
C[C@H]1O[C@@H](n2cc(F)c(=O)[nH]c2=O)[C@H](O)[C@@H]1O	12.3
CN(C)CCCN1c2ccccc2CCc2ccccc21	13.6
CN(N=O)C(=O)N[C@@H]1[C@@H](O)[C@H](O)[C@@H](CO)O[C@@H]1O	6.64
CC1=C(CC(=O)O)c2cc(F)ccc2/C1=C\c1ccc(S(C)=O)cc1 (stereo not given)	16.8
CC(=O)c1ccc2c(c1)N(CCCN(C)C)c1ccccc1S2	9.51

Compound	activity change, negative = inhibition [%]
CCCn1cnc2c1c(=O)n(CCCCC(C)=O)c(=O)n2C	9.58
C[C@]12CC[C@@H]3c4ccc(O)cc4CC[C@H]3[C@@H]1CCC2=O	14.4
CC1=C(CC(=O)O)c2cc(F)ccc2/C1=C\c1ccc(S(C)(=O)=O)cc1	-34.3
CCCCN(CCCC)CC(O)c1cc(Cl)cc2c1-c1ccc(Cl)cc1/C2=C/c1ccc(Cl)cc1 (stereo not given)	10.6
C[C@]12C[C@H](O)[C@H]3[C@@H](CCC4=CC(=O)CC[C@@]43C)[C@@H]1CC[C@@H]2C(=O)CO	23.9
CC(=O)OCC(=O)[C@@]1(O)CC[C@H]2[C@@H]3CCC4=CC(=O)CC[C@]4(C)[C@H]3C(=O)C[C@@]21C	-29.6
NC(=O)c1ncn([C@@H]2O[C@H](CO)[C@@H](O)[C@H]2O)c1N	12
COC(=O)C1=C(C)NC(C)=C(C(=O)OC)C1c1ccccc1[N+](=O)[O-]	-12.7
C#CCN(C)Cc1ccccc1	-6.21
CCN(CC)CCOC(=O)C1(C2CCCCC2)CCCCC1	20.4
CSc1ccc2c(c1)N(CCC1CCCCN1C)c1ccccc1S2 (stereo not given)	21.3
CCCCCCCCCCCCCCCC(=O)NCCO	3.63
NC1CCN(c2cccc(Cl)n2)CC1	6.28
CNCC(O)c1ccc(O)c(O)c1 (stereo not given)	2.48
C[C@H](NC(CCc1ccccc1)C(=O)O)C(=O)N1CCC[C@H]1C(=O)O (stereo not given in full)	15.1
CC(CN(C)C)CN1c2ccccc2CCc2ccccc21 (stereo not given)	20.9

system: not listed separately; assay: Validation qHTS assay for inhibitors of Activation Induced Cytidine Deaminase (AID): UDG Counterscreen signal (AID 1347427); details: biochemical UDG counterscreen, fluorescence signal; series mostly up to 115 µM; activity, negative = inhibition: at the top concentration; note: 0% is about no effect
Outline: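 Counterscreen read of UDG activity (2 U/mL, 4/3x) in the FRET deamination format with AID (1 uM, 4/3x), DJC20/DJC23 substrates (250 nM, 4x), 4 h at room temperature. NaOH stop, fluorescence at 560 ex/665 em.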

Compound	activity, negative = inhibition [%]
Nc1cc(=O)[nH]c(N)n1	13
CN1CCN(C2Cc3ccccc3Sc3ccc(Cl)cc32)CC1 (stereo not given)	3.63
CCN(CC)C(C)CN1c2ccccc2Sc2ccccc21 (stereo not given)	-12
CN(C)CCOC(C)(c1ccccc1)c1ccccn1 (stereo not given)	6.16
CSc1ccc2c(c1)C(N1CCN(C)CC1)Cc1ccccc1S2 (stereo not given)	-3.08
CN(C)CC[C@@H](c1ccc(Cl)cc1)c1ccccn1	11.9
CC(C)C(=O)c1c(C(C)C)nn2ccccc12	4.87
CN(C)CCC=C1c2ccccc2CCc2ccccc21	4.69
CN(C)CCCN1c2ccccc2Sc2ccc(Cl)cc21	8.77
CC1=C(CC(=O)O)c2cc(F)ccc2/C1=C\c1ccc(S(C)=O)cc1 (stereo not given)	4.89
CCCn1cnc2c1c(=O)n(CCCCC(C)=O)c(=O)n2C	12.5
C[C@]12CC[C@@H]3c4ccc(O)cc4CC[C@H]3[C@@H]1CCC2=O	9.54
CC1=C(CC(=O)O)c2cc(F)ccc2/C1=C\c1ccc(S(C)(=O)=O)cc1	3.92
C[C@]12C[C@H](O)[C@H]3[C@@H](CCC4=CC(=O)CC[C@@]43C)[C@@H]1CC[C@@H]2C(=O)CO	7.55
CC(=O)OCC(=O)[C@@]1(O)CC[C@H]2[C@@H]3CCC4=CC(=O)CC[C@]4(C)[C@H]3C(=O)C[C@@]21C	4.64
COC(=O)C1=C(C)NC(C)=C(C(=O)OC)C1c1ccccc1[N+](=O)[O-]	14.4
C#CCN(C)Cc1ccccc1	2.43
CCN(CC)CCOC(=O)C1(C2CCCCC2)CCCCC1	5.72
CSc1ccc2c(c1)N(CCC1CCCCN1C)c1ccccc1S2 (stereo not given)	-0.445
CCCCCCCCCCCCCCCC(=O)NCCO	9.47
NC1CCN(c2cccc(Cl)n2)CC1	15
CNCC(O)c1ccc(O)c(O)c1 (stereo not given)	7.11
CC(CN(C)C)CN1c2ccccc2CCc2ccccc21 (stereo not given)	9.17
